We go through 14 compounds from PubChem BioAssay.

Assay [1] in a line: inhibitors of TNFa-induced NFkB p65 translocation, primary screen, imaging, HUVEC, MLSMR starter and 10KST1 sets (AID 438;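 active means inhibition above 20% together with a positive visual image hit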;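 further: compound added about 3h40 before a 20 min TNFalpha stimulation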;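 on inhibition: signal is the nuclear over cytoplasmic p65 intensity ratio per well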). Particulars: HUVEC TNFa-induced p65 nuclear translocation; cell count: measured here: nuclei count (cytotoxicity indicator), at 2.08 µM; inhibition: at 2 µM, stronger effect = higher value, 0% TNFa-plus-vehicle, 100% no-TNFa wells.
Assay [2] can be described thus: reduction of polyQ htt aggregates in cells – imaging, exon1htt(103Q)mCFP cells, high-content imaging, primary screen (AID 483;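 active means visual image review flags a hit and inhibition of aggregation exceeds 20%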;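 further: compound exposure lasted 3 days before fixation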;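 on nuclei count: percent of the per-plate median nuclei count of sample wells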). The note with it: exon1htt(103Q)mCFP cell line, aggregate imaging, at 2 µM; inhibition of aggregation: stronger effect = higher value; nuclei count: measured here: cell count, toxicity.
The nature of assay [3]: endothelial E-selectin expression blockers – imaging, HUVEC, immunofluorescence, MLSMR starter and 10KST1 sets, primary screen (AID 487;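 active means visually confirmed hit in the image check and inhibition above 20%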;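 on inhibition: signal is fraction of cell area covered by stained E-selectin grains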;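 on nuclei count: 100% = median nuclei count of all wells on the same plate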). Particulars: HUVEC TNFalpha-induced E-selectin immunofluorescence imaging, at 2 µM; inhibition: stronger effect = higher value; nuclei count: measured here: cell number, toxicity.
The target of assay [4] is Voltage-gated potassium channel subunit beta-2 (Rattus norvegicus) (UniProt P62483). Put plainly: inhibitors of rat Kvbeta2 reductase activity – biochemical, NADPH fluorescence, primary screen (AID 622;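 active means fluorescence slope higher than the sample average by over 3 SD, cut at about -0.22 in these data, passing the limit was not always enough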;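 further: slope of raw intensity against log time taken from 70 to 1610 s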). Particulars: recombinant KvBeta, 4-cyanobenzaldehyde reduction, at 10 µM, stronger effect = higher value.
Chain of Voltage-gated potassium channel subunit beta-2 (Rattus norvegicus) (P62483 whole entry, looked up): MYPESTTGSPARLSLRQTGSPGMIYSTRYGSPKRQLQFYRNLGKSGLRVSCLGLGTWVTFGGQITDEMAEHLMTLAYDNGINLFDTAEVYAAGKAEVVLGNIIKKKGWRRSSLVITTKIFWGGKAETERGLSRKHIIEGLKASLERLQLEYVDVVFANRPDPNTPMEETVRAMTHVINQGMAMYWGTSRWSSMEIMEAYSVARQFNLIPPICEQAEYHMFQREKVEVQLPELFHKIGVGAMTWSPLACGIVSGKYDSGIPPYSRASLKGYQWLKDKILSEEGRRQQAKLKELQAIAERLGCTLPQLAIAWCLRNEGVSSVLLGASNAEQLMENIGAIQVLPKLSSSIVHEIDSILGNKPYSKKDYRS
Assay [5] shares this target. Put plainly: enhancers of rat Kvbeta2 NADPH turnover – biochemical, NADPH fluorescence, primary screen (AID 623;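 active means NADPH fluorescence slope more negative than the mean of all samples by about 3 SD, 99.7% confidence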;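 further: fluorescence intensity change per second fitted from 20 to 320 s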). Particulars: Recombinant KvBeta, NADPH fluorescence decrease slope, 10 min; at 10 µM; stronger effect = lower value.
Assay [6] concerns the target Alpha-2C adrenergic receptor (Homo sapiens) (UniProt P18825). Put plainly: compounds altering alpha2C-coupled GIRK flux – cell-based, HEK293 alpha2C/GIRK1/2, thallium flux, primary screen (AID 624;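 active means fluorescence slope after compound addition differing from the mean of all screened samples at 99.7% confidence, in either direction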;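 further: slope of fluorescence ratio to pre-addition baseline per second over 15 to 24 s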). The note with it: thallium flux BTC fluorescence, at 10 µM, actives lie on both sides.
Assay [7] in a line: blockers of RIG-like receptor reporter activation – cell-based, Sendai virus stimulus, luciferase, 10K MLSCN set, TLR/RLR signaling modifier project, primary screen (AID 602276;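 active means inhibition at or above 50% at 10 µM; inactive means inhibition below 50%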;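 further: firefly luciferase from ISG56 promoter only with Renilla not read in this screen; 0% = Sendai virus plus DMSO and 100% = medium plus DMSO without virus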). The note with it: HEK293 RL24 IRF3 luciferase reporter, at 10 µM, stronger effect = higher value. On the technique in general: In a reporter assay the amount or activity of a reporter protein is the signal.
Assay [8] in a line: TLR3 IRF3 reporter activation blockers – cell-based, poly I:C stimulus, luciferase, 10K MLSCN set, primary screen (AID 602277). Particulars: HEK293-TLR3 RL24 IRF3 luciferase reporter, at 10 µM, stronger effect = higher value.

Each structure is given as a SMILES string. Active and inactive are the calls of the source.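 How the source made its calls, unless noted: active means inhibition of the reporter signal at or above 50%; inactive means inhibition below 50%.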

Chain of Alpha-2C adrenergic receptor (Homo sapiens) (P18825 whole entry, looked up): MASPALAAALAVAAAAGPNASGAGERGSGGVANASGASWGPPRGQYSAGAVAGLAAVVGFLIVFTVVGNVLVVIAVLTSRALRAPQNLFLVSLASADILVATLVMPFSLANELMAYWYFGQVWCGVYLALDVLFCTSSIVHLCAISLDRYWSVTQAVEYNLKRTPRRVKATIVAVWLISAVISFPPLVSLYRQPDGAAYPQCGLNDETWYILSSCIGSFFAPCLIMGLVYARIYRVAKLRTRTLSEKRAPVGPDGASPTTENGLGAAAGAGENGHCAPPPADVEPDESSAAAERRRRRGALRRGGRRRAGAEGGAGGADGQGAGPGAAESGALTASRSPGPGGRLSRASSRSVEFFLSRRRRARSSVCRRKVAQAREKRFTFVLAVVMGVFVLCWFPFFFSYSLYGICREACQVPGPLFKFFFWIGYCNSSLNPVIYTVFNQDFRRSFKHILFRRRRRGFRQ

Turning to `Fc1cccc2sc(Nc3nnc(-c4ccco4)o3)nc12`, in assay [1], the cell count amounted to 404. Moreover, the inhibition was -3.6% (inactive) in assay [1], -0.9% (inactive) in assay [3], -39.7% (inactive) in assay [7] and -83% (inactive) in assay [8]. Also, the inhibition of aggregation in assay [2] was 2.5% (inactive). Further, the results for the nuclei count in assay [2] and in assay [3] were 109% and 94.5%, respectively. Besides, the fluorescence slope in assay [4] was -0.501 (inactive). Further, the NADPH fluorescence slope in assay [5] is -4.9e-05 (inactive). In addition, the slope in assay [6] was 0.0148 (active).

`O=C(Nc1ccc(S(=O)(=O)N2CCCCCC2)cc1)c1ccco1`: the cell count in assay [1] stood at 355. Further, the inhibition in assay [1] is 1.5% (inactive); in assay [3], -32.3% (inactive); in assay [7], -8.22% (inactive); in assay [8], -19.4% (inactive). Further, the inhibition of aggregation in assay [2] is 12.9% (inactive). Besides, the nuclei count in assay [2] turned out to be 105%; in assay [3], 126%. Also, the fluorescence slope in assay [4] is -0.434 (inactive). The NADPH fluorescence slope in assay [5] is -6.7e-05 (inactive). Also, in assay [6], the slope is 0.00521 (inactive).

Regarding `O=C1CCCCCC1C1(O)C(=O)Nc2ccccc21` (centres undefined), the cell count in assay [1] was found to be 349. Further, the inhibition is 10% (inactive) in assay [1], -26.3% (inactive) in assay [3], 9.01% (inactive) in assay [7] and 29% (inactive) in assay [8]. Besides, in assay [2], the inhibition of aggregation was -6% (inactive). Besides, the nuclei count amounted to 101% in assay [2] and 116% in assay [3]. In assay [4], the fluorescence slope is -0.424 (inactive). Further, in assay [5], the NADPH fluorescence slope was 4e-05 (inactive). Moreover, the slope in assay [6] was 0.00358 (inactive).

In the case of `Cc1ccnc(N2CCN(C(=O)CSc3nc4ccccc4nc3N3CCCCC3)CC2)c1`, the cell count in assay [1] stood at 451. Moreover, the inhibition in assay [1] is -9.8% (inactive); in assay [3] it was -13.7% (inactive); in assay [7] it was 9.18% (inactive); in assay [8], 4.58% (inactive). For the same compound, the inhibition of aggregation in assay [2] is -14.3% (inactive). In addition, the nuclei count was found to be 113% in assay [2] and 100% in assay [3]. Besides, in assay [4], the fluorescence slope was -0.333 (inactive). Moreover, the NADPH fluorescence slope in assay [5] was 9.1e-07 (inactive). Besides, in assay [6], the slope is 0.00385 (inactive).

Turning to `CCN(CC)CCOC(=O)c1cccc(OC)c1`, in assay [1], the cell count amounted to 249. Further, the inhibition in assay [1] is 4.3% (inactive); in assay [3], 16.1% (inactive); in assay [7], 6.23% (inactive); in assay [8], 14.4% (inactive). In assay [2], the inhibition of aggregation was -8.4% (inactive). Also, the values for the nuclei count in assay [2] and in assay [3] were 114% and 98.7%, respectively. Moreover, the fluorescence slope in assay [4] is -0.638 (inactive). In addition, in assay [5], the NADPH fluorescence slope is -2.4e-05 (inactive). Further, the slope in assay [6] is 0.00412 (inactive).

`CCOC(=O)CN1CC23C=CC(O2)C(C(=O)NCc2ccc(F)cc2)C3C1=O` (centres undefined): in assay [1], the cell count was 572. For the same compound, the inhibition in assay [1] was -2% (inactive); in assay [3], -142% (inactive); in assay [7], 14% (inactive); in assay [8], 27.7% (inactive). For the same compound, the inhibition of aggregation in assay [2] was 15.7% (inactive). The nuclei count in assay [2] is 106%; in assay [3], 131%. Also, the fluorescence slope in assay [4] is -0.589 (inactive). Besides, the NADPH fluorescence slope in assay [5] was -1.1e-05 (inactive). The slope in assay [6] was 0.00638 (inactive).

Take `Cc1ccc2c(c1)c1c3n2CC(=C2C(=O)OC(C)(C)OC2=O)NC3CCC1` (centres undefined): the cell count in assay [1] was 613. The inhibition in assay [1] is -10.5% (inactive); in assay [3], -142% (inactive); in assay [7], 16.6% (inactive); in assay [8], 1.44% (inactive). In assay [2], the inhibition of aggregation was -5.4% (inactive). The nuclei count in assay [2] stood at 10.9%; in assay [3] it was 139%. The fluorescence slope in assay [4] was -0.589 (inactive). In addition, the NADPH fluorescence slope in assay [5] was -1.7e-05 (inactive). Besides, the slope in assay [6] was 0.00226 (inactive).

Take `NC(=O)c1c(NC(=O)Cc2cccs2)sc2c1CCC2`: the cell count in assay [1] is 537. Besides, the inhibition in assay [1] is -17.1% (inactive); in assay [3] it was -43% (inactive); in assay [7] it was -14.3% (inactive); in assay [8], -35.7% (inactive). Also, the inhibition of aggregation in assay [2] was 12.6% (inactive). In addition, the nuclei count is 109% in assay [2] and 150% in assay [3]. The fluorescence slope in assay [4] is -0.483 (inactive). Further, in assay [5], the NADPH fluorescence slope was -6.1e-05 (inactive). In assay [6], the slope is 0.00572 (inactive).

As for `Cc1cc(=O)[nH]c(SCC(=O)NCc2ccco2)n1`, the cell count in assay [1] came to 355. Further, the inhibition in assay [1] is 8.2% (inactive); in assay [3], 12.5% (inactive); in assay [7], 18.4% (inactive); in assay [8], 20.9% (inactive). Moreover, in assay [2], the inhibition of aggregation is 0% (inactive). In addition, the nuclei count in assay [2] amounted to 95.2%; in assay [3], 98%. Moreover, the fluorescence slope in assay [4] was -0.57 (inactive). In addition, the NADPH fluorescence slope in assay [5] is -7.3e-05 (inactive). For the same compound, in assay [6], the slope is 0.00478 (inactive).

On to `COc1cccc(NC(=O)c2nnn(Cc3ccc(Br)cc3F)c2N)c1`, for which the cell count in assay [1] worked out at 674. In addition, the inhibition in assay [1] is -2.8% (inactive); in assay [3], -61.5% (inactive); in assay [7], 16.4% (inactive); in assay [8] it was 9.8% (inactive). In addition, in assay [2], the inhibition of aggregation is 28.1% (inactive). Moreover, the nuclei count in assay [2] worked out at 109%; in assay [3] it was 108%. The fluorescence slope in assay [4] was -0.484 (inactive). Also, the NADPH fluorescence slope in assay [5] is -4e-05 (inactive). The slope in assay [6] was 0.00669 (inactive).

`Cc1cc(C)c(OCC(=O)Nc2cccc(O)c2)cc1C`: in assay [1], the cell count stood at 252. Further, the inhibition in assay [1] was -14.9% (inactive); in assay [3], -20.3% (inactive); in assay [7], 16.6% (inactive); in assay [8], 11.6% (inactive). In addition, the inhibition of aggregation in assay [2] is 46.4% (active). Further, the values for the nuclei count in assay [2] and in assay [3] were 40.4% and 102%, respectively. The fluorescence slope in assay [4] is -0.44 (inactive). For the same compound, in assay [5], the NADPH fluorescence slope is -8.2e-06 (inactive). Besides, in assay [6], the slope is 0.0065 (inactive).

Turning to `CC(C)CCSc1nc2c(c(=O)[nH]c(=O)n2C)n1CCCc1ccccc1`, the cell count in assay [1] came out at 618. Moreover, the inhibition in assay [1] is -5.9% (inactive); in assay [3] it was -34.8% (inactive); in assay [7] it was 10.3% (inactive); in assay [8], 29.8% (inactive). Moreover, in assay [2], the inhibition of aggregation was 26.4% (inactive). For the same compound, the nuclei count in assay [2] came to 103%; in assay [3], 120%. In assay [4], the fluorescence slope was -0.414 (inactive). For the same compound, the NADPH fluorescence slope in assay [5] was -4.8e-05 (inactive). Moreover, the slope in assay [6] is 0.00519 (inactive).

Take `COc1ccccc1C(=O)Nc1nc2ccc(S(C)(=O)=O)cc2s1`: the cell count in assay [1] is 417. Moreover, the inhibition in assay [1] was -6.5% (inactive); in assay [3], -32.3% (inactive); in assay [7], -2.51% (inactive); in assay [8] it was -33.9% (inactive). In addition, the inhibition of aggregation in assay [2] is -0.8% (inactive). The values for the nuclei count in assay [2] and in assay [3] were 115% and 132%, respectively. Also, the fluorescence slope in assay [4] is -0.241 (inactive). For the same compound, the NADPH fluorescence slope in assay [5] was -6.6e-06 (inactive). In addition, in assay [6], the slope is 0.00752 (inactive).

Regarding `CCOC(=O)N1CCN(Cc2nc3c(c(=O)[nH]c(=O)n3C)n2Cc2cc(C)ccc2C)CC1`, the cell count in assay [1] worked out at 693. Also, the inhibition was -2.2% (inactive) in assay [1], -103% (inactive) in assay [3], 19.2% (inactive) in assay [7] and 27.4% (inactive) in assay [8]. In addition, in assay [2], the inhibition of aggregation is -78% (inactive). Besides, the nuclei count in assay [2] amounted to 115%; in assay [3], 119%. The fluorescence slope in assay [4] is -0.505 (inactive). Moreover, the NADPH fluorescence slope in assay [5] is -5.3e-05 (inactive). The slope in assay [6] is 0.00433 (inactive).

Usually inhibition stands for the drop in the measured response relative to a control, in per cent.
